Bioassay records (PubChem BioAssay)
USP30 block = inhibitors of human USP30 deubiquitinase; AID 1645860, 2021; 47,000 tested, 5.3% active; Ubiquitin carboxyl-terminal hydrolase 30 (Homo sapiens), Q70CQ3; inhibition, % at 25 µM; purified USP30, Ub-rhodamine cleavage fluorescence
USP17 inh = inhibitors of human USP17 deubiquitinase. inhibition, % at 50 µM. Ubiquitin carboxyl-terminal hydrolase 17-like protein 5 (Homo sapiens), A8MUK1. AID 1645855, 2021. 47,000 tested, 6.5% active. purified USP17, Ub-rhodamine cleavage fluorescence, 3 h
USP28 block = inhibitors of human USP28 deubiquitinase | AID 1645857, 2021 | inhibition, % at 25 µM | 47,000 tested, 3% active | purified USP28, Ub-rhodamine cleavage fluorescence, 30 min
OTUD3 block = inhibitors of human OTUD3 deubiquitinase; OTU domain-containing protein 3 (Homo sapiens), Q5T2D3; purified OTUD3, Ub-rhodamine fluorescence, 2 h; inhibition, % at 25 µM; 47,000 tested, 0.7% active; AID 1645858, 2021
Target sequence (Q5T2D3 whole entry, looked up, the tested form may be a part): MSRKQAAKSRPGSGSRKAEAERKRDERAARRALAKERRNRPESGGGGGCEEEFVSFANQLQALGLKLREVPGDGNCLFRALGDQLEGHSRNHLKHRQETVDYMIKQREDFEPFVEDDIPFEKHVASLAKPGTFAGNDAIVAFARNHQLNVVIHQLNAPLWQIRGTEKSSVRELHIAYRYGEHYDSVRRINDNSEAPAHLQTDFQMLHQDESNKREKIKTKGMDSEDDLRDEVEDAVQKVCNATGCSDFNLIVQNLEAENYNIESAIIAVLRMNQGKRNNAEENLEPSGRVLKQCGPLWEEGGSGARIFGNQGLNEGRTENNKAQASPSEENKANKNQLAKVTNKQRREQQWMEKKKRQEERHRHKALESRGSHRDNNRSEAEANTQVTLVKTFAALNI
A number is an active result; - = inactive; . = no result given. A selection: hits, their analogues and other compounds. The true share with any hit is near 11%. Rule as the data show it: active = inhibition above about 30%; inactive = the rest.

SMILES	USP30 block	USP17 inh	USP28 block	OTUD3 block
O=C(Cn1c(CSc2ccccc2)nc2ccccc21)Nc1ccccc1F	-	-	65	-
Cn1c(=O)c2c(nc3n(CCc4ccccc4)c(-c4ccccc4)cn23)n(C)c1=O	41	-	-	-
CCOC(=O)c1cnc2c(cnn2C)c1NCc1cccc(C(F)(F)F)c1	41.0	-	-	-
O=C(Nc1nc2c(s1)CN(C(=O)/C=C/c1ccco1)CC2)c1cnccn1	-	-	-	-
Cc1ccc(NC(=O)C2C3C=CC4(O3)C2C(=O)N(C2CCCCCC2)C4C(=O)NC2CCCCC2)cc1Cl (configuration not stated)	-	49	-	-
O=C(NCc1cccc(C(F)(F)F)c1)c1ccc(-n2cccn2)nc1	32	-	-	-
CCC(C)Sc1nc2c(c(=O)[nH]c(=O)n2C)n1Cc1ccccc1 (configuration not stated)	-	-	-	-
O=C(CC(NCc1ccco1)C(=O)O)Nc1ccccc1Cl (configuration not stated)	-	-	-	-
Cc1cccc(C(=O)N2CCN(c3nc(-c4ccc(Cl)cc4)no3)CC2)c1	40	-	-	-
COc1ccccc1NC(=O)Cn1cc(C(=O)c2ccc(C)cc2)c(=O)c2cc(Cl)ccc21	-	60.5	-	-
COc1ccc(NC(=O)CCn2ccc(=O)[nH]c2=O)cc1Cl	-	-	-	-
O=C(Nc1ccc(F)cc1)c1ccc(-c2ccc(N3CCCC3)nn2)cc1	-	-	-	-
Cc1ccc(C(=O)c2cn(CC(=O)Nc3ccccc3)c3ccccc3c2=O)cc1	34.8	36.6	-	-
CCOc1cc(N2CCOCC2)c(OCC)cc1NC(=O)c1cc(-c2ccncc2)nc2ccccc12	-	65.8	-	-
CS(=O)(=O)N1CCN2C[C@H]1C(=O)NC[C@H]1O[C@@H](CC(=O)N[C@H]3C[C@@H](C2=O)N(Cc2ccc(Cl)c(F)c2)C3)[C@H](O)[C@@H]1O	-	-	-	-
COc1ccccc1NC(=O)c1cc(S(=O)(=O)N2CCCC2)ccc1Cl	-	-	-	-
O=C(CSc1cn(CC(=O)N2CCCCC2)c2ccccc12)NCCc1ccccc1	-	-	-	-
COC(=O)c1cc(NC(=O)Nc2ccccc2C(F)(F)F)ccc1N1CCOCC1	-	-	-	-
CCc1ccccc1N(CC(=O)N1CCOCC1)S(=O)(=O)c1ccccc1	-	-	-	-
COc1ccc(OC)c(NC(=O)c2sccc2Oc2ccc(F)cc2[N+](=O)[O-])c1	30.2	-	-	-
Cc1[nH]c2ccccc2c1CCNC(=O)/C(=C/c1ccc(OC(C)C)cc1)NC(=O)c1ccccc1	-	-	-	-
Cc1cc(=O)[nH]c2cc(-c3ccccc3)nn12	38.5	-	-	-
CCn1ncc(CN2CCc3nc(-c4ccccn4)[nH]c(=O)c3C2)c1C	-	-	-	-
Cc1c(C)n(C)c2ccc(C(=O)NC3CCN(Cc4ccccc4)CC3)cc12	-	-	35	-
Cc1ccc(C(C)C)c(OCc2nc3ccccc3n2CC(C)C)c1	-	-	-	-
SMILES	USP30 block	USP17 inh	USP28 block	OTUD3 block
Cc1ccc(C2CC(=O)c3cnc(NC(=O)c4ccc(Cl)cc4)nc3C2)cc1 (configuration not stated)	42.9	-	-	-
CC1=C(c2ccc(F)cc2)S(=O)(=O)N=C1Nc1ccc(Cl)cc1	-	56	-	-
Cc1cc(F)ccc1NC(=O)Cn1c(C)cc(C)c1-c1nc(C2CC2)no1	-	48.2	-	-
COc1cc(-c2nc3sc4c(c3c(=O)[nH]2)CCCC4)cc(OC)c1O	-	-	-	-
O=C(COc1ccccc1)Nc1ccc2c(c1)CN(C(=O)c1ccco1)CC2	-	-	-	-
COc1cc(OC)cc(-n2c(=O)c3sccc3n(CC(=O)c3ccc(F)cc3)c2=O)c1	56	-	-	-
CCN1CCCC1CN(Cc1cc2ccc(C)c(C)c2[nH]c1=O)C(=O)NCc1ccccc1 (configuration not stated)	-	-	-	-
COc1ccc(CNc2nc(-c3ccccc3)cc(C)c2S(=O)(=O)c2ccc(Cl)cc2)cc1	-	-	-	-
Cc1cc(=O)n(CC(=O)NCc2ccc(F)cc2F)c(N2CCOCC2)n1	-	-	-	-
Cc1nc(NC(=O)c2ccc(F)cc2)nc2cc3c(cc12)OCO3	-	36	-	-
COc1ccc(S(=O)(=O)n2c(SCC(=O)Nc3ccc(Oc4ccccc4)cc3)nc3ccccc32)cc1	-	-	45	-
CC(=O)c1ccc(NC(=O)CC2C(=O)Nc3nc4ccccc4n32)cc1 (configuration not stated)	-	75	-	-
COCCCNC(=O)Cn1c(=O)n(Cc2ccc(C(=O)NCc3ccccc3OC)cc2)c(=O)c2ccccc21	53	-	-	-
COc1ccccc1NC(=O)N1CCN(CCc2ccccc2)CC1	-	-	-	-
O=S1(=O)[C@@H]2CCN(Cc3cccnc3)CC[C@@H]2CN1Cc1cccc(Cl)c1	-	-	-	-
Cc1sc(-c2cccnc2)nc1OC(=O)c1ccc(S(C)(=O)=O)cc1Cl	-	-	-	-
Cn1ccc2ccn(CC(=O)NCc3ccc(Cl)cc3)c(=O)c21	-	-	-	-
Cc1cc(C(=O)Nc2nc3c(s2)CN(C(=O)/C=C/c2ccco2)CC3)no1	-	35.2	-	-
Nc1nccnc1CC1CCCN(C(=O)c2ccc3c(c2)CCC3)C1 (configuration not stated)	-	-	-	-
Cc1ccc(C)c(S(=O)(=O)N2CCN(c3ccc4nnc(-c5ccco5)n4n3)CC2)c1	41	63	46	-
Cc1ccc2nc(CNc3cccc(Cl)c3)cc(=O)n2c1	-	30	-	-
CC(C)c1ccc(-n2ccnc(NC(=O)c3ccccn3)c2=O)cc1	-	-	-	-
CC(=O)N1C[C@H]2[C@@H](C1)c1ccccc1[C@@H]2NC(=O)c1cccc2ncccc12	-	-	-	-
Cc1ccc(NC(=O)Cn2c(-c3nc(C)no3)cccc2=O)c(C)c1	-	.	-	-
CCn1cc(CN2CCOC(c3cccc(Nc4ccccn4)n3)C2)cn1 (configuration not stated)	-	-	-	-
SMILES	USP30 block	USP17 inh	USP28 block	OTUD3 block
CN(C(=O)c1cccs1)c1nc2c(s1)CCc1occc1-2	-	36.9	-	-
COC(=O)CC(C(=O)OC)P(=O)(O)CN1CCCCC1 (configuration not stated)	-	-	-	-
COc1ccc(OC)c(NC(=O)CNC(=O)c2cc3c(OC)cccc3[nH]2)c1	-	64	-	-
Clc1ccc2nc(NC3=NCN(CCc4ccccc4)CN3)nc(-c3ccccc3)c2c1	37.8	-	-	-
Cc1cccc(C(=O)N2CCc3cc(-c4nc(NC(=O)CN5CCc6ccccc6C5)sc4C)ccc32)c1	-	66	-	-
CNc1nccnc1C1CN(C(=O)c2ccc3c(c2)OCO3)CCO1 (configuration not stated)	-	-	-	-
COc1ccc(CNC(=O)CSc2nc3nc(C)ccc3o2)cc1	-	52.1	-	-
Cc1ccc(NC(=O)c2cnc3c(c2)c(=O)n(C)c(=O)n3C)cc1	-	62.4	-	-
Cc1ccc(-c2noc(-c3cn(Cc4ccc(N)cc4)cn3)n2)cc1	-	-	-	-
